A selection: hits, their analogues and other compounds. The true share with any hit is near 6.3%.
Abs 340nm – absorbance at 340 nm; compound absorbance at 340 nm, fold over control; fold change at 10 µM; 65,000 tested, under 10 active;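 active = at 10 µM dose, initial 340 nm absorbance at least 2 fold that of control wells; inactive = change under 2 fold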;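 note: initial absorbance extrapolated from kinetic A340 decline of NADH oxidation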
NADH coupling – inhibition of NAD/NADH coupling enzymes, library profiling | coupled PK/LDH NADH assays, four targets | IC50, µM (titrated, usually from 10 µM), without a hit: at the highest dose inhibition | hit rate 0.02% among 65,000;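 active = single-dose screening hits from any of four coupled enzyme assays that gave an IC50 when retested across doses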;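 note: the DPM-DC format reads NADH fluorescence rather than 340 nm absorbance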
Autofluor 339 – intrinsic fluorescence of library compounds, ex339/em460 – biochemical, MLSMR library, data from DPM-DC assay, artefact control, profiling panel | hit rate 5.5% among 65,000 | compound autofluorescence, ex339/em460 nm, NADH buffer; stronger effect = higher value; 1 = no-compound wells, NADH background | AID 709 | fluorescence fold increase at 10 µM;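 active = at 10 µM, mean starting fluorescence two-fold or more over control wells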;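 note: signal is the first read of a kinetic run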
Spn DPM-DC inh – S. pneumoniae DPM-DC inhibition. calls only at 10 µM. hit rate 0.49% among 65,000. purified DPM-DC, PK/LDH coupled NADH fluorescence;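 active = the 320 compounds with the highest percent inhibition in the single-dose primary screen, excluding strongly autofluorescent ones, cut at about 32% in these data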;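 note: kinetic rate of NADH fluorescence loss reporting ADP formed by the decarboxylase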
MK inhibit – blocks S. pneumoniae mevalonate kinase | purified MK, PK/LDH-coupled NADH absorbance 340 nm | inhibition, % at 10 µM | hit rate 0.48% among 65,000 | AID 555;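 active = ranked among the strongest by inhibition in the single 10 µM screen, a fixed top-ranked set picked for dose follow-up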
Spn PMK inh – inhibitors of Streptococcus pneumoniae phosphomevalonate kinase; purified PMK, PK/LDH-coupled NADH absorbance 340 nm; inhibition, % at 10 µM; hit rate 0.49% among 65,000;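 active = top-ranked compounds by inhibition in the single 10 µM screen, taking a fixed number of the strongest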;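 note: 0% = full reaction with DMSO carrier and 100% = background rate without enzyme reaction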
Starred values were filed as active, the others as inactive; i = inactive; / = not tested or not shown; + = active, no number; ! = repeats disagree.

SMILES	Abs 340nm	NADH coupling	Autofluor 339	Spn DPM-DC inh	MK inhibit	Spn PMK inh
COCCN1C=C(C(=O)OC)C(c2ccc3c(c2)OCO3)C(C(=O)OC)=C1	1.08	6.0%	2.13*	/	5.0	7.0
COc1ccc(-c2cc(C(F)F)n3ncc(C(=O)NCCCN4CCCC4=O)c3n2)cc1	1.11	11.0%	2.2*	/	6.0	15.0
CCOc1ccc(-c2nnc(-c3ccncc3)o2)cc1	1.04	20.0%	2.02*	+	14.0	8.0
C=CCOc1ccccc1C1C2=C(CC(C)(C)CC2=O)Nc2c1c(=O)n(C)c(=O)n2C (configuration not stated)	1.04	8.0%	3.57*	/	6.0	9.0
O=C(CCSc1nc(-c2ccc3c(c2)OCO3)cc(C(F)(F)F)n1)NCc1ccco1	1.14	17.0%	2.2*	/	5.0	28.0*
CN(c1ccccc1)S(=O)(=O)c1cc(C(=O)N2CCN(c3ccccn3)CC2)ccc1Cl	0.98	3.0%	1.06	i	7.0	7.0
CNC(=O)c1cc2cc(OC)ccc2oc1=N	1.08	4.0%	2.55*	i	0.0	0.0
CCOC(=O)Nc1nnc(-c2cccc(OC)c2)s1	1.03	3.0%	3.79*	/	5.0	0.0
C=CCOC(=O)Nc1c(C(=O)OC)[nH]c2ccccc12	1.07	0.0%	1.44	i	1.0	0.0
O=C1COc2ccc(C(=O)COC(=O)CCc3ccc(S(=O)(=O)N4CCOCC4)cc3)cc2N1	1.06	4.0%	1.05	i	8.0	11.0
CCOC(=O)CN(C(=O)CSc1nnc(CNc2ccc(C)cc2C)o1)c1ccccc1	0.94	3.0%	1.1	i	6.0	3.0
FC(F)(F)c1cccc(CN2CCCCCC2)c1	1.05	17.0%	1.05	i	45.0*	5.0
CCOC(=O)c1nc2sc3c(c2c(=O)[nH]1)CCCC3	1.07	2.0%	2.51*	/	2.0	8.0
O=C(c1ccccc1)c1ccc(C(=O)N2CCN(c3ccc(F)cc3)CC2)o1	1.05	3.0%	1.15	i	7.0	0.0
O=C(C1CCC1)N1CCN(Cc2ccccc2)CC1	0.94	6.0%	1.09	i	11.0	7.0
Cc1onc(-c2ccccc2Cl)c1C(=O)Nc1ccc(-c2cn3cccnc3n2)cc1	1.09	9.0%	5.24*	/	0.0	18.0
COc1ccc(-c2nnn(CC(=O)N(CC(=O)NCCC(C)C)Cc3cccs3)n2)cc1OC	1	7.0%	1.06	i	12.0	8.0
COc1ccc(-c2cc(=O)oc3cc(OCc4nn[nH]n4)ccc23)cc1	1.17	1.0%	1.92	i	1.0	0.0
CCOc1ccccc1N(C(=O)c1snc(C(N)=O)c1N)C(C(=O)NCCC(C)C)c1ccco1 (configuration not stated)	1.05	8.0%	1.84	i	14.0	11.0
COc1ccc(-c2nc(C(N)=O)c3[nH]c(=O)n(-c4cccc(Cl)c4)c3n2)cc1OC	1.01	1.0%	1.08	i	1.0	11.0
O=C(c1ccco1)N1CCN(c2nc3ccccc3n3nnnc23)CC1	1.06	6.0%	1.55	i	0.0	18.0
Cc1ccc(NC(=O)N(Cc2ccc3c(c2)OCO3)Cc2cc3cc4c(cc3[nH]c2=O)OCCO4)cc1	1.06	3.0%	1.45	i	0.0	8.0
COc1ccc(NC(=O)Cn2nnc(-c3ccccc3NC(=O)c3ccco3)n2)cc1	1.01	7.0%	2.14*	i	0.0	9.0
COc1ccc2c(c1)OCC1=C2CCC2(C)C(=O)CC=C12 (configuration not stated)	1.1	7.0%	3.6*	/	6.0	7.0
Cc1c(OCc2nn[nH]n2)ccc2c3c(c(=O)oc12)CCCC3	1.1	2.0%	3.8*	/	0.0	4.0
SMILES	Abs 340nm	NADH coupling	Autofluor 339	Spn DPM-DC inh	MK inhibit	Spn PMK inh
COc1cccc(CN2CCN(C(=O)CC(C)C)CC2)c1	1.07	7.0%	1.04	i	61.0*	7.0
COc1ccc(-c2nc(C#N)c(NC(C)C)o2)cc1	1.11	3.0%	2.26*	/	0.0	6.0
CC1CCN(CC(O)COC2CCC(C(C)(C)C)CC2)CC1 (configuration not stated)	0.99	2.0%	0.99	i	0.0	18.0
CC1(C)Cn2c(nnc2-c2cccc(O)c2)S1	1.01	5.0%	1.08	i	10.0	5.0
CCn1c2ccccc2c2cc(/C=N/n3cnnc3)ccc21	1.15	8.0%	5.03*	/	10.0	6.0
Cc1cccc(N2CCN(C(=O)c3cn(C)c(=O)c4c3c3ccccc3n4C)CC2)c1C	1.04	6.0%	1.89	i	0.0	15.0
CCCOc1ccc(-c2nnc(-c3ccncc3)o2)cc1	1	7.0%	2.4*	i	2.0	3.0
Cc1nnc2sc(-c3ccc(NC(=O)c4ccc(-c5ccc(Cl)cc5Cl)o4)cc3)nn12	1.14	6.0%	3.87*	/	11.0	1.0
N/C(CCN1CCOCC1)=N/O	1.08	36.0%	1.07	i	52.0*	36.0
COCCOCC(O)CN1CCN(c2ccc(C)cc2)CC1 (configuration not stated)	1.04	14.0%	1.08	i	38.0	4.0
CCCCCOc1ccc(NC(=O)CCCC(=O)O)cc1	1.03	5.0%	1.04	i	8.0	8.0
CC(C)(CSc1nncn1N)NS(=O)(=O)c1ccc(Cl)cc1	1	2.0%	1.05	i	5.0	6.0
CCOc1ccc(-c2nnn(CC(=O)Nc3cccc(OC)c3)n2)cc1OCC	0.97	6.0%	1.07	i	5.0	13.0
COc1ccc(CCNC(=O)c2ccc3nc(-c4ccco4)c(-c4ccco4)nc3c2)cc1OC	1.02	19.0%	2.42*	i	27.0	15.0
COCCn1c(CN2CCN(c3ccccc3F)CC2)nc2c1c(=O)n(C)c(=O)n2C	0.99	3.0%	1.03	i	6.0	13.0
CS(=O)(=O)Nc1ccccc1C(=O)NCc1ccco1	1.02	5.0%	3.87*	/	9.0	0.0
CCN(CC)CCCN1C(=O)C(=O)/C(=C(/O)c2ccccc2)C1c1ccccn1 (configuration not stated)	1	2.0%	1.01	i	0.0	7.0
CCOc1cc(CN2CCN(C(=O)c3ccco3)CC2)ccc1OC	1.05	7.0%	1.01	i	51.0*	0.0
CCOCCCNC(=O)c1cc2c(=O)n3cccc(C)c3nc2n1C	1.15	1.0%	2.08*	/	0.0	2.0
O=C(Nc1ccn(Cc2ccc(Cl)cc2)n1)c1ccc2c(c1)OCO2	1.02	7.0%	1.09	i	13.0	7.0
C=CCSc1nnc(-c2ccccc2NC(=O)CC)c(=O)[nH]1	1.09	3.0%	1.13	i	9.0	1.0

High-throughput results from PubChem.
